Reference: PubChem BioAssay (NCI)
This is part of a sample that, as a whole, favours compounds with a hit. Of some 79,000 tested, about 15% had one in any assay. The source made the active and inactive calls. Rule as the data show it: active = growth inhibition above about 70%; inactive = the rest.

How the values were obtained:
[1] = NCI Yeast Anticancer Drug Screen. Data for the mlh1 strain (AID 171);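 also: 0% = growth of vehicle-treated control cultures of the same strain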; settings: S. cerevisiae mlh1 strain growth inhibition, hits give high values
Method in brief: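 A yeast strain with a defined genetic lesion serves as the test organism. Cultures receive compound or vehicle, and growth is measured.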

[2] = NCI Yeast Anticancer Drug Screen. Data for the sgs1 strain (AID 173);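 also: 0% = growth of vehicle-only control cultures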; settings: S. cerevisiae sgs1 mutant, hits give high values
Method in brief: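 A genetically defined yeast mutant is incubated with the test compound, and its growth is compared to that of the same strain given vehicle.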

[3] = NCI Yeast Anticancer Drug Screen. Data for the mlh1 rad18 strain (AID 175); settings: S. cerevisiae mlh1 rad18 strain growth inhibition, hits give high values
Method in brief: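 Steps: expose repair-defective yeast to compound; measure growth; express inhibition against vehicle-treated controls.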

[4] = NCI Yeast Anticancer Drug Screen. Data for the rad18 strain (AID 177); settings: S. cerevisiae rad18 mutant growth inhibition, hits give high values
Method in brief: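 Measured value is growth inhibition of a yeast strain bearing a DNA repair alteration, referenced to vehicle-treated cells.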

[5] = NCI Yeast Anticancer Drug Screen. Data for the rad52 strain (AID 147);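 also: 0% = growth of vehicle-treated control cultures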; settings: S. cerevisiae rad52 mutant growth inhibition, hits give high values
Method in brief: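 Here a repair-compromised yeast strain receives each compound; its growth is then quantified and normalised to vehicle-only controls.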

[6] = NCI Yeast Anticancer Drug Screen. Data for the wt1 strain (AID 149);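 also: 0% = growth of vehicle-treated wt1 cultures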; settings: S. cerevisiae wt1 strain (SPY 50644) growth inhibition, hits give high values
Method in brief: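 wt1 yeast, compound-treated; % growth inhibition vs vehicle control.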

[7] = NCI Yeast Anticancer Drug Screen. Data for the rad50EPP+ strain (AID 151);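 also: 0% = growth of vehicle-treated control cultures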; settings: S. cerevisiae rad50 mutant strain, hits give high values
Method in brief: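 Read-out is yeast growth inhibition relative to vehicle; cells used were the rad50EPP+ strain.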

[8] = NCI Yeast Anticancer Drug Screen. Data for the mgt1 strain (AID 153); settings: S. cerevisiae mgt1 mutant growth inhibition, hits give high values
Method in brief: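 Measured: inhibition of mgt1 yeast growth by compound, normalized to vehicle-treated cultures.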

[9] = NCI Yeast Anticancer Drug Screen. Data for the rad50 strain (AID 155);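 also: 0% = growth of vehicle-only cultures of the same strain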; settings: S. cerevisiae rad50 strain growth inhibition, hits give high values
Method in brief: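 Genetically altered yeast (DNA repair pathway); compound treatment; growth inhibition vs vehicle ctrl.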

[10] = NCI Yeast Anticancer Drug Screen. Data for the mec2-1 strain (AID 157); settings: S. cerevisiae mec2-1 strain, hits give high values
Method in brief: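 Using mec2-1 yeast: add compound, measure growth, express inhibition versus vehicle-treated cultures.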

[11] = NCI Yeast Anticancer Drug Screen. Data for the rad14 strain (AID 159);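 also: 0% = growth of vehicle-treated control cultures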; settings: S. cerevisiae rad14 strain growth inhibition, hits give high values
Method in brief: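 Test compounds were applied to a repair-deficient yeast strain. Its growth was then compared with that of cultures given vehicle alone, and inhibition was expressed relative to those controls.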

[12] = NCI Yeast Anticancer Drug Screen. Data for the sgs1 mgt1 strain (AID 161);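 also: 0% = growth of cultures given vehicle only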; settings: S. cerevisiae sgs1 mgt1 strain, hits give high values
Method in brief: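 Yeast cells carrying a defined DNA-repair defect were exposed to test compounds. Growth inhibition was measured relative to vehicle-treated controls.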

[13] = NCI Yeast Anticancer Drug Screen. Data for the cln2 rad14 strain (AID 165);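 also: 0% = growth equal to vehicle treated cultures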; settings: S. cerevisiae cln2 rad14 strain, hits give high values
Method in brief: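 Yeast strain cln2 rad14, bearing defects in cell cycle control and DNA repair, serves as the test system; values reflect growth inhibition compared with vehicle.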

[14] = NCI Yeast Anticancer Drug Screen. Data for the bub3 strain (AID 167); settings: S. cerevisiae bub3 mutant strain, hits give high values
Method in brief: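 Yeast carrying a defined mutation is treated with each compound, and growth is compared with that of vehicle-exposed cells to give inhibition.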

[15] = NCI Yeast Anticancer Drug Screen. Data for the wt2 strain (AID 169);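 also: 0% = growth of vehicle-treated yeast cultures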; settings: S. cerevisiae wt2 strain growth inhibition, hits give high values
Method in brief: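 Treated yeast vs. vehicle-treated yeast: growth inhibition determined.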

[16] = NCI Yeast Anticancer Drug Screen. Data for the CLN2oe strain (AID 163);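 also: 0% = growth of vehicle-only control cultures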; settings: S. cerevisiae CLN2oe strain, hits give high values
Method in brief: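 Whole-cell yeast growth assay. A strain engineered for altered cell-cycle control received compound, and inhibition relative to vehicle-treated cultures was recorded.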

[17] = at 5.0 µM (retest, dose inferred, filed as 0.5)
[18] = at 50.0 µM (retest, dose inferred, filed as 5.0)

Measured: growth inhibition

CC(=O)Oc1ccc2c(c1)Cc1cc(N3C(=O)C=CC3=O)ccc1-2
inactive: [1]; at 1.2 µM 13% | [1]; at 3.7 µM 24% | [2]; at 1.2 µM 16% | [2]; at 3.7 µM 33% | [3]; [17] 67% | [3]; at 50.0 µM 40.6% | [4]; at 1.2 µM 10% | [4]; at 3.7 µM 30%
active: [1]; at 11.0 µM 74% | [1]; at 33.0 µM 98% | [1]; at 100.0 µM 97% | [2]; at 11.0 µM 79% | [2]; at 33.0 µM 98% | [2]; at 100.0 µM 97% | [3]; [18] 98% | [4]; at 11.0 µM 85% | [4]; at 33.0 µM 96% | [4]; at 100.0 µM 95%

O=C1C(=O)N(c2ccccc2)[C@@]2(c3ccccc3)C(=Nc3ccccc3)OC(c3ccccc3)=C12
inactive: [5]; at 1.2 µM 0% | [5]; at 3.7 µM 0% | [5]; at 11.0 µM 3% | [5]; at 33.0 µM 4% | [5]; at 100.0 µM 40% | [6]; at 1.2 µM -2% | [6]; at 3.7 µM -1% | [6]; at 11.0 µM -1% | [6]; at 33.0 µM 2% | [6]; at 100.0 µM 31% | [7]; at 1.2 µM -3% | [7]; at 3.7 µM -1% | [7]; at 11.0 µM 2% | [7]; at 33.0 µM 31% | [8]; at 1.2 µM -3% | [8]; at 3.7 µM -1% | [9]; at 1.2 µM -1% | [9]; at 3.7 µM -2% | [9]; [17] 0% | [9]; at 11.0 µM 0% | [9]; at 33.0 µM 3% | [9]; [18] 4% | [9]; at 50.0 µM 21.6% | [9]; at 100.0 µM 36% | [10]; at 1.2 µM -2% | [10]; at 3.7 µM -1% | [10]; [17] -30% | [10]; at 11.0 µM 0% | [10]; at 33.0 µM 6% | [10]; [18] 45% | [10]; at 50.0 µM 10.5% | [10]; at 100.0 µM 41% | [11]; at 1.2 µM -1% | [11]; at 3.7 µM 1% | [11]; at 11.0 µM 3% | [11]; at 33.0 µM 8% | [11]; at 100.0 µM 57% | [12]; [17] 49% | [12]; at 50.0 µM 52% | [13]; [17] -1% | [13]; [18] 21% | [13]; at 50.0 µM 32.9% | [14]; at 1.2 µM -1% | [14]; at 3.7 µM -6% | [14]; [17] -5% | [14]; at 11.0 µM -5% | [14]; at 33.0 µM -5% | [14]; [18] 9% | [14]; at 50.0 µM 4.75% | [14]; at 100.0 µM 20% | [15]; at 1.2 µM -3% | [15]; at 3.7 µM -5% | [1]; at 1.2 µM -3% | [1]; at 3.7 µM -4% | [1]; at 11.0 µM 62% | [2]; at 1.2 µM -3% | [2]; at 3.7 µM 2% | [3]; [17] 1% | [3]; [18] -8% | [3]; at 50.0 µM 40.1% | [4]; at 1.2 µM -3% | [4]; at 3.7 µM 0% | [4]; at 11.0 µM 2% | [4]; at 33.0 µM 4% | [4]; at 100.0 µM 30%
active: [7]; at 100.0 µM 84% | [8]; at 11.0 µM 80% | [8]; at 33.0 µM 94% | [8]; at 100.0 µM 97% | [12]; [18] 96% | [15]; at 11.0 µM 72% | [15]; at 33.0 µM 93% | [15]; at 100.0 µM 96% | [1]; at 33.0 µM 93% | [1]; at 100.0 µM 95% | [2]; at 11.0 µM 74% | [2]; at 33.0 µM 93% | [2]; at 100.0 µM 96%

CCO/C=C1\SC(=S)N(c2ccc(OCC)cc2)C1=O
active: [5]; at 100.0 µM 70% | [7]; at 100.0 µM 76% | [9]; [18] 79% | [9]; at 100.0 µM 72% | [10]; [18] 86% | [14]; [18] 73% | [14]; at 50.0 µM 72.2% | [3]; [18] 76%
inactive: [5]; at 1.2 µM 3% | [5]; at 3.7 µM -1% | [5]; at 11.0 µM 0% | [5]; at 33.0 µM 25% | [6]; at 1.2 µM -36% | [6]; at 3.7 µM -51% | [6]; at 11.0 µM -50% | [6]; at 33.0 µM -34% | [6]; at 100.0 µM -33% | [7]; at 1.2 µM -38% | [7]; at 3.7 µM -21% | [7]; at 11.0 µM -6% | [7]; at 33.0 µM 42% | [8]; at 1.2 µM -13% | [8]; at 3.7 µM -6% | [8]; at 11.0 µM -20% | [8]; at 33.0 µM 0% | [8]; at 100.0 µM 45% | [9]; at 1.2 µM -17% | [9]; at 3.7 µM -7% | [9]; [17] 41% | [9]; at 11.0 µM -3% | [9]; at 33.0 µM 36% | [9]; at 50.0 µM 29.7% | [10]; at 1.2 µM -43% | [10]; at 3.7 µM -35% | [10]; [17] 47% | [10]; at 11.0 µM -27% | [10]; at 33.0 µM -41% | [10]; at 50.0 µM 28.2% | [10]; at 100.0 µM 26% | [11]; at 1.2 µM -42% | [11]; at 3.7 µM -41% | [11]; at 11.0 µM -40% | [11]; at 33.0 µM -2% | [11]; at 100.0 µM 8% | [12]; [17] -7% | [12]; [18] 44% | [12]; at 50.0 µM 33.5% | [16]; at 1.2 µM -8% | [16]; at 3.7 µM -1% | [16]; at 11.0 µM 4% | [16]; at 33.0 µM 21% | [16]; at 100.0 µM 57% | [13]; [17] 26% | [13]; [18] 60% | [13]; at 50.0 µM 21.1% | [14]; at 1.2 µM -7% | [14]; at 3.7 µM -4% | [14]; [17] 9% | [14]; at 11.0 µM -9% | [14]; at 33.0 µM 32% | [14]; at 100.0 µM 58% | [15]; at 1.2 µM -28% | [15]; at 3.7 µM -38% | [15]; at 11.0 µM -59% | [15]; at 33.0 µM -38% | [15]; at 100.0 µM 27% | [2]; at 1.2 µM -35% | [2]; at 3.7 µM -39% | [2]; at 11.0 µM -34% | [2]; at 33.0 µM -33% | [2]; at 100.0 µM 32% | [3]; [17] 29% | [3]; at 50.0 µM 57.5% | [4]; at 1.2 µM -37% | [4]; at 3.7 µM -31% | [4]; at 11.0 µM -32% | [4]; at 33.0 µM -21% | [4]; at 100.0 µM 18%
